From PubChem BioAssay (Tox21)
Values joined by “and” are separate entries in the source; they are usually repeats but may differ in a detail not shown here. Equal entries are not always repeated. Some compounds were tested as several samples or in several runs, with calls that do not always agree. Active and inactive are the calls of the source. A call without a number means that no potency is given here. Unless noted, calls come from the whole dose curve; as a rule, active = well fitted curve in the direction sought with a large enough effect in the repeat runs; inconclusive = weak or mixed curves; inactive = no such curve, though single readings can be large; an effect the other way counts as inactive or inconclusive.

Assays:
[1] = qHTS assay to identify small molecule antagonists of the thyroid receptor (TR) signaling pathway - cell viability counter screen (AID 743064); note: nearly all actives have a fitted effect of over 50% in size; note: potency is the fitted concentration of half-maximal effect
Outline: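 Plate GH3.TRE-Luc cells; incubate 4 h at 37 °C; add compound, then T3 to 1 nM final; incubate 23.5 h; add CellTiter-Fluor; incubate 30 min at 37 °C, 5% CO2; read fluorescence.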

[2] = qHTS assay to identify small molecule antagonists of the estrogen receptor alpha (ER-alpha) signaling pathway using the BG1 cell line - cell viability counter screen (AID 743081);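 note: compound given together with 17beta-estradiol as the ER stimulus; nearly all actives have a fitted effect of over 45% in size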; note: potency is the fitted concentration of half-maximal effect
Aromatase (Homo sapiens) = Aromatase (Homo sapiens) (UniProt P11511); assay: qHTS assay to identify aromatase inhibitors (AID 743083); note: nearly all actives have a fitted effect of over 55% in size; note: potency is the fitted concentration of half-maximal effect
[3] = qHTS assay to identify small molecule that activate the aryl hydrocarbon receptor (AhR) signaling pathway - cell viability counter screen (AID 743086); note: nearly all actives have a fitted effect of over 45% in size; note: potency is the fitted concentration of half-maximal effect
Outline: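 Cytotoxicity counter screen: CellTiter-Fluor signal (30 min, 37 C) in 4000 HepG2 cells/well carrying the DRE-luciferase reporter, following 24 h compound exposure at 37 C.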

[4] = qHTS assay for small molecule agonists of the antioxidant response element (ARE) signaling pathway (AID 743202; active = well fitted activation curve with a large enough effect in the signal ratio in the repeat runs, not every such curve was filed as active; inconclusive = weak or mixed curves, or effect the other way; inactive = no such curve, though single readings can be large or run the other way; the % refers to the signal ratio; note: potency is the fitted concentration of half-maximal effect)
Outline: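 Quantitative high-throughput format in HepG2 cells bearing an integrated ARE-beta-lactamase reporter. Compound exposure lasted 16 h at 37 C, and fluorescence was read 2 h after adding LiveBLAzer B/G substrate at room temperature.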

[5] = qHTS assay for small molecule agonists of the antioxidant response element (ARE) signaling pathway - cell viability counter screen (AID 743203; calls by dose curve; note: nearly all actives have a fitted effect of over 55% in size; note: potency is the fitted concentration of half-maximal effect)
Outline: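 Cells (ARE-bla HepG2, 2,000/well) receive DMSO-dissolved compounds after a 5 hrs rest. Plates incubate 16 hrs at 37C/5% CO2. CellTiter-Glo luminescence is then recorded after 30 min at room temperature.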

[6] = qHTS assay for small molecule activators of the heat shock response signaling pathway - cell viability counter screen (AID 743209); note: nearly all actives have a fitted effect of over 50% in size; note: potency is the fitted concentration of half-maximal effect
Outline: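 Quantitative HTS format, Tox21 10K library. HeLa cells carrying an HSE-driven beta-lactamase reporter were treated 5 h at 37 C, then assessed for viability by CellTiter-Glo luminescence.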

[7] = qHTS assay to identify small molecule antagonists of the thyroid receptor (TR) signaling pathway (AID 743065); note: nearly all actives have a fitted effect of over 55% in size; note: potency is the fitted concentration of half-maximal effect
Outline: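 Antagonism measured as loss of luciferase signal in GH3 cells stably carrying a TRE-luciferase reporter, co-treated with compound and T3 (1 nM final) for 23.5 h at 37 C. Viability was read in the same well by CellTiter-Fluor.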

[8] = test system: thyroid hormone receptor (rat, GH3 cells); assay: qHTS assay to identify small molecule agonists of the thyroid receptor (TR) signaling pathway (AID 743066; calls by dose curve)
[9] = qHTS assay to identify small molecule antagonists of the estrogen receptor alpha (ER-alpha) signaling pathway - cell viability counter screen (AID 743074; calls by dose curve;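 note: HEK293 cells carrying ER-alpha-UAS-bla reporter stimulated with 17beta-estradiol; nearly all actives have a fitted effect of over 45% in size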; note: potency is the fitted concentration of half-maximal effect)
[10] = target: Estrogen receptor (Homo sapiens) (UniProt P03372); assay: qHTS assay to identify small molecule agonists of the estrogen receptor alpha (ER-alpha) signaling pathway (AID 743075; calls by dose curve;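 note: HEK293 GripTite cells with ER-alpha and UAS-driven beta-lactamase reporter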; note: potency is the fitted concentration of half-maximal effect)
[11] = target: Estrogen receptor (Homo sapiens) (UniProt P03372); assay: qHTS assay to identify small molecule agonists of the estrogen receptor alpha (ER-alpha) signaling pathway using the BG1 cell line (AID 743079); note: nearly all actives have a fitted effect of over 20% in size; note: potency is the fitted concentration of half-maximal effect
[12] = qHTS assay to identify aromatase inhibitors - cell viability counter screen (AID 743084);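 note: cells stimulated with testosterone during compound exposure; nearly all actives have a fitted effect of over 55% in size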; note: potency is the fitted concentration of half-maximal effect
[13] = target: Aryl hydrocarbon receptor (Homo sapiens) (UniProt P35869); assay: qHTS assay to identify small molecule that activate the aryl hydrocarbon receptor (AhR) signaling pathway (AID 743085); note: nearly all actives have a fitted effect of over 15% in size; note: potency is the fitted concentration of half-maximal effect;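 for activation: HG2L7.5c1 human HepG2 liver cells with stably integrated DRE-driven firefly reporter; series mostly up to about 70 µM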
Outline: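 Steps: seed HepG2-AhR-luc cells; allow 5 h at 37C; pin-transfer test compound or vehicle; incubate 24 h at 37C; add viability dye (30 min, 37C) and read fluorescence; add luciferase substrate (30 min, RT) and read luminescence.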

[14] = target: Peroxisome proliferator-activated receptor gamma (Homo sapiens) (UniProt P37231); assay: qHTS assay to identify small molecule agonists of the peroxisome proliferator-activated receptor gamma (PPARg) signaling pathway (AID 743094; active = well fitted activation curve with a large enough effect in the signal ratio in the repeat runs, not every such curve was filed as active; inconclusive = weak or mixed curves, or effect the other way; inactive = no such curve, though single readings can be large or run the other way; the % refers to the signal ratio)
Outline: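 Stably transfected HEK293H cells (GeneBLAzer PPARg UAS-bla) were incubated with test substances for 17 h at 37C after a 5 h pre-incubation; beta-lactamase activity was then detected by FRET substrate fluorescence.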

[15] = qHTS assay to identify small molecule antagonists of the peroxisome proliferator-activated receptor gamma (PPARg) signaling pathway - cell viability counter screen (AID 743194); note: nearly all actives have a fitted effect of over 55% in size; note: potency is the fitted concentration of half-maximal effect
Outline: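 Viability was measured as CellTiter-Glo luminescence in GeneBLAzer PPARg UAS-bla HEK293H cells. These cells had been exposed 17 h at 37 C to compounds together with rosiglitazone at 50 nM final, with the beta-lactamase readout taken in the same wells.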

[16] = target: Estrogen receptor (Homo sapiens) (UniProt P03372); assay: qHTS assay to identify small molecule antagonists of the estrogen receptor alpha (ER-alpha) signaling pathway (AID 743069; active = well fitted curve in the direction sought with a large enough effect in the signal ratio in the repeat runs, not every such curve was filed as active; inconclusive = weak or mixed curves, or effect the other way; inactive = no such curve, though single readings can be large or run the other way; the % refers to the signal ratio; note: potency is the fitted concentration of half-maximal effect)
Outline: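 ER-alpha-UAS-bla GripTite HEK293 line; 2% charcoal-stripped FBS overnight; plated, 4 hr 37C/5% CO2; cpd in DMSO + 17beta-estradiol, 18 hr 37C; LiveBLAzer B/G FRET substrate 2 hr RT; fluorescence intensity.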

[17] = qHTS assay for small molecule activators of the heat shock response signaling pathway (AID 743210; active = well fitted activation curve with a large enough effect in the signal ratio in the repeat runs, with a control signal flat, not every such curve was filed as active; inconclusive = weak or mixed curves; the % refers to the signal ratio;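 note: HeLa cells with beta-lactamase reporter driven by heat shock elements; series mostly up to about 63 µM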)
Outline: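 HeLa HSE-bla cells, overnight plating; cpd in DMSO 5 h, 37 C; LiveBLAzer B/G FRET substrate 2.5 h RT; fluorescence intensity read.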

[18] = qHTS assay to identify small molecule antagonists of the estrogen receptor alpha (ER-alpha) signaling pathway using the BG1 cell line (AID 743080; calls by dose curve;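 note: BG1 cells stimulated with 17beta-estradiol alongside compound; series mostly up to about 70 µM; nearly all actives have a fitted effect of over 25% in size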)
Outline: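 Endogenous full-length ER-alpha in BG1-Luc-4E2 cells drives a stably integrated 4×ERE luciferase gene; compounds were tested against 17beta-estradiol over 21.5 h, with luminescence and multiplexed viability fluorescence recorded.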

[19] = target: Peroxisome proliferator-activated receptor gamma (Homo sapiens) (UniProt P37231); assay: qHTS assay to identify small molecule antagonists of the peroxisome proliferator-activated receptor gamma (PPARg) signaling pathway (AID 743191; calls by dose curve; note: series mostly up to about 63 µM; nearly all actives have a fitted effect of over 30% in size)
Outline: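 Beta-lactamase reporter under UAS control in HEK293H PPARg-bla cells; compound treatment 17 h at 37C. Read-out: fluorescence intensity after 1 h room-temperature incubation with LiveBLAzer B/G FRET substrate.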

Sequence of Aryl hydrocarbon receptor (Homo sapiens) (P35869 whole entry, looked up): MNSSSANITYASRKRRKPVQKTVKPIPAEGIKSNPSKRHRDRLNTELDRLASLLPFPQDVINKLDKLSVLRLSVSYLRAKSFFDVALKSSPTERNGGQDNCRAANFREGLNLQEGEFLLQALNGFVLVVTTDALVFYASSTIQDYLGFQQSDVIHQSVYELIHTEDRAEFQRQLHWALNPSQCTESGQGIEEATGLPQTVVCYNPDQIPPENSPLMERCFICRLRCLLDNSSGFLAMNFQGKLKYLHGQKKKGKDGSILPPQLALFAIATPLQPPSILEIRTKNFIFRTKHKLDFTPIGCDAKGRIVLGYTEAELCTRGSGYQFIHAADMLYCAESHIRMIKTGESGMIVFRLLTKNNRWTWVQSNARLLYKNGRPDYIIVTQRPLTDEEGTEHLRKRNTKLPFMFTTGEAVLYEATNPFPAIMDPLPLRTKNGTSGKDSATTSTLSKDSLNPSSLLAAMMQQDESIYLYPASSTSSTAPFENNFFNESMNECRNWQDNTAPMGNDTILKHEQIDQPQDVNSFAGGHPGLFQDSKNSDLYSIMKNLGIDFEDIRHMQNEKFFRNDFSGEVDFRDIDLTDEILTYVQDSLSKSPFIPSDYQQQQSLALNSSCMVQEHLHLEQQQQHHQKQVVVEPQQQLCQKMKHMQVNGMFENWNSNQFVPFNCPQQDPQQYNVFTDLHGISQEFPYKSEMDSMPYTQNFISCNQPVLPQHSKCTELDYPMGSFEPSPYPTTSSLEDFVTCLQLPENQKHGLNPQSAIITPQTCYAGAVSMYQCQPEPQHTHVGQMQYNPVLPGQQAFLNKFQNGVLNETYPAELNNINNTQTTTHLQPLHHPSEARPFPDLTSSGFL
Sequence of Aromatase (Homo sapiens) (P11511 whole entry, looked up): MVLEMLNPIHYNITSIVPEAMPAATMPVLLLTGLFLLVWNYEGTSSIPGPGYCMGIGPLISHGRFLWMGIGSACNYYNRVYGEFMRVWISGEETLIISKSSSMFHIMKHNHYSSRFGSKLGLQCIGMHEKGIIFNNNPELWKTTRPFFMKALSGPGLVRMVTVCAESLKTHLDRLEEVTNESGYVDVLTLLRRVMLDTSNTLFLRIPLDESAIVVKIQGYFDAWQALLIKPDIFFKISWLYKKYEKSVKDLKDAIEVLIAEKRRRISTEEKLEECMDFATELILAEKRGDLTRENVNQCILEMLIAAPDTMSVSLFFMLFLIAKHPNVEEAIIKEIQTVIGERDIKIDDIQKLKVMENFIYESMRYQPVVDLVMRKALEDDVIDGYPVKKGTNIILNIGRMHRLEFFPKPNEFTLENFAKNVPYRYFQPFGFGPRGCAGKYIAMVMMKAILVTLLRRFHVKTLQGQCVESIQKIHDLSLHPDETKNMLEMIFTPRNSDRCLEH
Sequence of Estrogen receptor (Homo sapiens) (P03372 whole entry, looked up): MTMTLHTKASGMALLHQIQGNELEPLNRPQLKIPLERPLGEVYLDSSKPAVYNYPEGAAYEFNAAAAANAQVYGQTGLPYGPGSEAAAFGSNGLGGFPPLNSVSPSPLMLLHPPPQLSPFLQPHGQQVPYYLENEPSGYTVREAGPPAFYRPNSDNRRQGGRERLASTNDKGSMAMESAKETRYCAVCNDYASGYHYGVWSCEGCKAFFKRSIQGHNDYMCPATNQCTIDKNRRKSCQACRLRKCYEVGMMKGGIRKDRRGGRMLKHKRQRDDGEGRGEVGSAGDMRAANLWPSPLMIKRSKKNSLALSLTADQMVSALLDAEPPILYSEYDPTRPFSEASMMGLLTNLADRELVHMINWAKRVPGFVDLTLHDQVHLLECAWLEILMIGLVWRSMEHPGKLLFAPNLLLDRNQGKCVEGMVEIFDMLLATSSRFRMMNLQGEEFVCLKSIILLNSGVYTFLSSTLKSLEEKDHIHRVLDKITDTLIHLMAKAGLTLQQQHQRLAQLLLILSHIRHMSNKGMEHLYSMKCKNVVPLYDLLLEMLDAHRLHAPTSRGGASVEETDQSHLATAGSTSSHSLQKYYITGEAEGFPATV
Sequence of Peroxisome proliferator-activated receptor gamma (Homo sapiens) (P37231 whole entry, looked up): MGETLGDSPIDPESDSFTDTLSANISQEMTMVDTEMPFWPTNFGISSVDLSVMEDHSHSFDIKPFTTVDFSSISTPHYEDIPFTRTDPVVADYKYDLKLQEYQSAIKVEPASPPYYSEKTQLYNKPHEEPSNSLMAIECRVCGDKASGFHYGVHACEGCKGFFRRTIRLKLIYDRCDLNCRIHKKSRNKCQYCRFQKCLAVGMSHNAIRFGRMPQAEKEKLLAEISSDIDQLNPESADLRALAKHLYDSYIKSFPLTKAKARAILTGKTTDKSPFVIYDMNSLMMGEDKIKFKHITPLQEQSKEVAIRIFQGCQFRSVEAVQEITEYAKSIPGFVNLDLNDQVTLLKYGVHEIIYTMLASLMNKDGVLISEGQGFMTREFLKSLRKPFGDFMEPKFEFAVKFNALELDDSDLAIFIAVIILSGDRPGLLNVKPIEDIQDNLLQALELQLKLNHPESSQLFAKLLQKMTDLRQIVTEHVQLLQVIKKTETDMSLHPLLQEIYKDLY

| Structure (SMILES) | Potency [1] | Potency [2] | Potency (Aromatase (Homo sapiens)) | Potency [3] | Potency [4] | Potency [5] | Potency [6] | Potency [7] | outcome [8] | Potency [9] | Potency [10] | Potency [11] | Potency [12] | Potency [13] | Potency [14] | Potency [15] | Potency [16] | Potency [17] | Potency [18] | Potency [19] |
| --- | --- | --- | --- | --- | --- | --- | --- | --- | --- | --- | --- | --- | --- | --- | --- | --- | --- | --- | --- | --- |
| O=c1oc2cc(O)ccc2c2oc3cc(O)ccc3c12 | inactive | inactive | inactive | inactive | 20.8 µM (active) | inactive | inactive |  |  |  |  |  |  |  |  |  |  |  |  |  |
| CCOC(=O)Cn1cccc1-c1nc(-c2ccc(OC)cc2)c(-c2ccc(OC)cc2)s1 |  | inactive | inactive | inactive | 7.5 µM (active) | inactive | inactive | 13.3 µM (active) | inactive | inactive | inactive | inactive | inactive | inactive | inactive | inactive |  |  |  |  |
| Cc1nc2n(c(=O)c1CCN1CCC(c3noc4cc(F)ccc34)CC1)CCCC2 |  |  | inactive | inactive |  | inactive | inactive | inactive | inactive | inactive | inactive | inactive | inactive | inactive |  | inactive | inactive | inactive |  |  |
| Nc1nc(-c2ccccc2)cs1 | inactive | inactive | inactive | inactive |  | inactive | inactive |  |  | inactive |  |  | inactive | 24.3 µM (active) | inactive | inactive |  |  |  |  |
| CNc1ccc([N+](=O)[O-])cc1 |  | 48.7 µM (active) | 12.2 µM (active) |  | inactive |  | 12.3 µM (active) | 27.4 µM (active) | inactive | inactive | inactive | 34.4 µM (active) | 34.4 µM (active) | 54.6 µM (active) |  | inactive | inactive |  |  |  |
| CN1CCN(Cc2cc(-c3ccc4[nH]c(=O)oc4c3)co2)[C@@H](c2ccc(F)cc2)C1 | 46.7 µM (active) |  |  | 52.4 µM (active) |  |  | inactive |  |  | inactive | inactive |  |  | inactive |  | inactive | 47.1 µM [inhibitor] (active) |  |  |  |
| Oc1c(I)cc(Cl)c2cccnc12 | inactive | inactive | inactive and 27.3 µM (active) |  |  | 68.5 µM (active) | inactive |  | inactive |  |  |  | inactive | 944 nM (active) and 61 µM (active) | inactive | 4.36 µM (active) and 5.96 µM (active) |  |  |  |  |
| CC(C)(C)NSc1nc2ccccc2s1 | inactive | inactive |  | inactive | 27.8 µM (active) |  |  |  |  | inactive | inactive | inactive | inactive | 27.8 µM (active) |  | inactive | inactive |  | inactive |  |
| [Cl][Pt-2]([Cl])([Cl])[Cl] |  | inactive | inactive | inactive | 48.8 µM (active) | inactive | inactive | inactive | inactive | inactive | inactive | inactive | inactive | inactive |  | inactive | inactive | inactive |  | inactive |
| Nc1ccc(NCCO)c([N+](=O)[O-])c1 | 54.5 µM (active) |  | inactive |  |  |  |  |  | inactive | inactive |  |  |  | 15.4 µM (active) | inactive |  |  | inactive |  | inactive |
| COC(=O)Nc1nc2ccc(C(=O)c3ccccc3)cc2[nH]1 | 0.285 µM (active) | inactive | inactive | inactive |  |  | inactive |  |  |  |  | inactive | inactive | 4.52 µM (active) | inactive | inactive | inactive | inactive |  |  |
| O=c1[nH]c(=O)n([C@H]2C[C@H](O)[C@@H](CO)O2)cc1F |  | inactive | inactive | inactive |  |  | inactive | 0.75 µM (active) | inactive | 379 nM (active) | inactive | inactive | inactive | inactive |  |  |  | inactive |  |  |
| O=S(=O)(O)c1ccccc1/C=C/c1ccc(-c2ccc(/C=C/c3ccccc3S(=O)(=O)O)cc2)cc1 |  |  | inactive |  |  | inactive | inactive | inactive | inactive | inactive |  | inactive |  | inactive |  | inactive |  |  |  |  |
| COc1ccc2cc1Oc1ccc(cc1)C[C@H]1c3c(cc4c(c3Oc3cc5c(cc3OC)CCN(C)[C@@H]5C2)OCO4)CCN1C | 13.3 µM (active) |  | inactive |  |  |  | inactive |  |  | inactive | inactive | inactive | inactive | inactive |  |  | inactive | inactive | inactive |  |
| Oc1cc(Cl)cc(Cl)c1Cl | inactive |  |  | inactive | 62.6 µM (active) | inactive | inactive |  | inactive |  | inactive |  | inactive |  | inactive | inactive |  | inactive | inactive |  |
| C=CC(=O)Nc1cc2c(Nc3ccc(F)c(Cl)c3)ncnc2cc1OCCCN1CCOCC1 | 5.31 µM (active) |  | inactive |  |  |  |  |  |  |  | 23.9 µM [inconclusive] (active) | 29.8 µM (active) | inactive | inactive |  |  |  |  |  |  |
| CCN(CCN)c1cccc(C)c1 |  | inactive | inactive | inactive | inactive | inactive | inactive | inactive | inactive | inactive | inactive | inactive | inactive | inactive | inactive |  | inactive |  | inactive |  |
| C[Si](Cl)(c1ccccc1)c1ccccc1 |  | inactive |  |  |  | inactive | inactive | inactive | inactive | inactive | inactive | inactive | inactive | inactive | inactive |  | inactive | inactive | inactive |  |
